This is an account of results in PubChem BioAssay (Tox21).

Assay [1] is described as follows: qHTS assay to identify small molecule antagonists of the thyroid receptor (TR) signaling pathway - cell viability counter screen (AID 743064). Further: nearly all actives have a fitted effect of over 50% in size. Further: potency means the concentration at half of the fitted maximal effect. Put shortly: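 GH3.TRE-Luc cells, 4 h pre-plating; cpd + T3 1 nM final; 37 °C 23.5 h; CellTiter-Fluor 30 min; fluorescence read.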
For orientation: In qHTS, concentration-response curves come from the screen itself.

Assay [2] is described as follows: qHTS assay to identify small molecule antagonists of the thyroid receptor (TR) signaling pathway (AID 743065). Further: nearly all actives have a fitted effect of over 55% in size. Further: potency means the concentration at half of the fitted maximal effect. Put shortly:
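Antagonism measured as loss of luciferase signal in GH3 cells stably carrying a TRE-luciferase reporter, co-treated with compound and T3 (1 nM final) for 23.5 h at 37 C. Viability was read in the same well by CellTiter-Fluor.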

The subject of assay [3] is thyroid hormone receptor (rat, GH3 cells). The assay can be described thus: qHTS assay to identify small molecule agonists of the thyroid receptor (TR) signaling pathway (AID 743066; calls by dose curve).
Assay [4] concerns the target Estrogen receptor (Homo sapiens) (UniProt P03372). The assay is described as follows: qHTS assay to identify small molecule antagonists of the estrogen receptor alpha (ER-alpha) signaling pathway (AID 743069; active means well fitted curve in the direction sought with a large enough effect in the signal ratio in the repeat runs, not every such curve was filed as active; inconclusive means weak or mixed curves, or effect the other way; inactive means no such curve, though single readings can be large or run the other way; the % refers to the signal ratio; further: potency means the concentration at half of the fitted maximal effect). In a few lines: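 ER-alpha-UAS-bla GripTite HEK293 line; 2% charcoal-stripped FBS overnight; plated, 4 hr 37C/5% CO2; cpd in DMSO + 17beta-estradiol, 18 hr 37C; LiveBLAzer B/G FRET substrate 2 hr RT; fluorescence intensity.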

Assay [5] in a line: qHTS assay to identify small molecule antagonists of the estrogen receptor alpha (ER-alpha) signaling pathway - cell viability counter screen (AID 743074; calls by dose curve;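 further: HEK293 cells carrying ER-alpha-UAS-bla reporter stimulated with 17beta-estradiol; nearly all actives have a fitted effect of over 45% in size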).
Assay [6] deals with Estrogen receptor (Homo sapiens) (UniProt P03372). The assay can be described thus: qHTS assay to identify small molecule agonists of the estrogen receptor alpha (ER-alpha) signaling pathway (AID 743075; calls by dose curve;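 further: HEK293 GripTite cells with ER-alpha and UAS-driven beta-lactamase reporter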).
Estrogen receptor (Homo sapiens), sequence (P03372 whole entry, looked up): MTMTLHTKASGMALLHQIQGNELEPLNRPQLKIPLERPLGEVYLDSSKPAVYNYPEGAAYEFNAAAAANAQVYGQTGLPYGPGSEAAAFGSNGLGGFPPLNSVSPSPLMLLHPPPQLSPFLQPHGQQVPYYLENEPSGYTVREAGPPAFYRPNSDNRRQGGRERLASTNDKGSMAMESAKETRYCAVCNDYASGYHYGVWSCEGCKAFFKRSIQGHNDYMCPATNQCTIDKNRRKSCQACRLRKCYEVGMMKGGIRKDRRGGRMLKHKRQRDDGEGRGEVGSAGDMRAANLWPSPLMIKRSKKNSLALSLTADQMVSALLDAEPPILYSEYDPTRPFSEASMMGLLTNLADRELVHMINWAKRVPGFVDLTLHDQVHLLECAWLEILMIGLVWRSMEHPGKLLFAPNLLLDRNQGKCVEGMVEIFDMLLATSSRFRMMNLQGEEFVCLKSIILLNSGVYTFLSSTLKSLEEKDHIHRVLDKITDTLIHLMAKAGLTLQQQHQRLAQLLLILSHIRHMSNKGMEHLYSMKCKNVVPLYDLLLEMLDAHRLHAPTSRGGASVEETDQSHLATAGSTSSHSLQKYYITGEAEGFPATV
Assay [7] has the same target. The assay is described as follows: qHTS assay to identify small molecule agonists of the estrogen receptor alpha (ER-alpha) signaling pathway using the BG1 cell line (AID 743079). Further: nearly all actives have a fitted effect of over 20% in size. As to conditions: BG1Luc4E2 cells, ERE-luciferase agonist, 22 h; activation: at 70.3 µM (top of the series).
Assay [8] can be described thus: qHTS assay to identify small molecule antagonists of the estrogen receptor alpha (ER-alpha) signaling pathway using the BG1 cell line (AID 743080; calls by dose curve;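 further: BG1 cells stimulated with 17beta-estradiol alongside compound; nearly all actives have a fitted effect of over 25% in size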; further: potency means the concentration at half of the fitted maximal effect). Put shortly: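 Luciferase inhibition measured with ONE-Glo after 30 min at RT in BG1Luc4E2 cells given test compounds and 17beta-estradiol for 21.5 h at 37 C; CellTiter-Fluor viability read in the same wells beforehand.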

Assay [9] in a line: qHTS assay to identify small molecule antagonists of the estrogen receptor alpha (ER-alpha) signaling pathway using the BG1 cell line - cell viability counter screen (AID 743081).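 Further: compound given together with 17beta-estradiol as the ER stimulus; nearly all actives have a fitted effect of over 45% in size.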
The target of another assay is Aromatase (Homo sapiens) (UniProt P11511). The assay can be described thus: qHTS assay to identify aromatase inhibitors (AID 743083). Further: nearly all actives have a fitted effect of over 55% in size. Further: potency means the concentration at half of the fitted maximal effect.
Aromatase (Homo sapiens), sequence (P11511 whole entry, looked up): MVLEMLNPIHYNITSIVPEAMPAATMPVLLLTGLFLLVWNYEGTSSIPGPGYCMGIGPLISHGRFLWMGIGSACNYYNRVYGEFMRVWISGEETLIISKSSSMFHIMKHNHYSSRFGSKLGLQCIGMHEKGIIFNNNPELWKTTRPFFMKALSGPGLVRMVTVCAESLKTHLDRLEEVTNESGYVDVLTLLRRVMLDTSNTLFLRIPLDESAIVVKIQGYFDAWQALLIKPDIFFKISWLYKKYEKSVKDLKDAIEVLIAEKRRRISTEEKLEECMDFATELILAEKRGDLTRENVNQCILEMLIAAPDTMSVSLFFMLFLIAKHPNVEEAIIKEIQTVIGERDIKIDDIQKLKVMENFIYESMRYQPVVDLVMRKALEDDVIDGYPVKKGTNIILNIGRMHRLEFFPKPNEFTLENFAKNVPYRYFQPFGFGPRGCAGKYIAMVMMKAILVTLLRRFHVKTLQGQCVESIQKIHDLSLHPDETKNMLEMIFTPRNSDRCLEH
Assay [10] can be described thus: qHTS assay to identify aromatase inhibitors - cell viability counter screen (AID 743084).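 Further: cells stimulated with testosterone during compound exposure; nearly all actives have a fitted effect of over 55% in size.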 Further: potency means the concentration at half of the fitted maximal effect.
The target in assay [11] is Aryl hydrocarbon receptor (Homo sapiens) (UniProt P35869). The assay can be described thus: qHTS assay to identify small molecule that activate the aryl hydrocarbon receptor (AhR) signaling pathway (AID 743085).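 Further: HG2L7.5c1 human HepG2 liver cells with stably integrated DRE-driven firefly reporter; nearly all actives have a fitted effect of over 15% in size.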 In a few lines:
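Luminescence read-out: ONE-Glo reagent, 30 min at room temperature, in HG2L7.5c1 HepG2 reporter cells treated 24 h at 37C. Viability was measured beforehand by CellTiter-Fluor fluorescence after 30 min at 37C.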

Assay [12] can be described thus: qHTS assay to identify small molecule that activate the aryl hydrocarbon receptor (AhR) signaling pathway - cell viability counter screen (AID 743086). Further: nearly all actives have a fitted effect of over 45% in size. Further: potency means the concentration at half of the fitted maximal effect. Put shortly: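 Cytotoxicity counter screen: CellTiter-Fluor signal (30 min, 37 C) in 4000 HepG2 cells/well carrying the DRE-luciferase reporter, following 24 h compound exposure at 37 C.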
The target of assay [13] is Peroxisome proliferator-activated receptor gamma (Homo sapiens) (UniProt P37231). The assay is described as follows: qHTS assay to identify small molecule agonists of the peroxisome proliferator-activated receptor gamma (PPARg) signaling pathway (AID 743094; active means well fitted activation curve with a large enough effect in the signal ratio in the repeat runs, not every such curve was filed as active; inconclusive means weak or mixed curves, or effect the other way; inactive means no such curve, though single readings can be large or run the other way; the % refers to the signal ratio; further: potency means the concentration at half of the fitted maximal effect). Put shortly:
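Compounds dissolved in DMSO were added to PPARg UAS-bla HEK293H cells for 17 h at 37C, and reporter expression was quantified by fluorescence intensity after 1 h with LiveBLAzer B/G FRET substrate.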

Assay [14] can be described thus: qHTS assay for small molecule agonists of the antioxidant response element (ARE) signaling pathway - cell viability counter screen (AID 743203; calls by dose curve; further: nearly all actives have a fitted effect of over 55% in size; further: potency means the concentration at half of the fitted maximal effect). In a few lines: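 Following 16 hrs of compound treatment at 37C, HepG2 cells with an ARE-controlled beta-lactamase gene were lysed with CellTiter-Glo. Luminescence was read after 30 min at room temperature.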
Assay [15] in a line: qHTS assay for small molecule activators of the heat shock response signaling pathway - cell viability counter screen (AID 743209). Further: nearly all actives have a fitted effect of over 50% in size. Further: potency means the concentration at half of the fitted maximal effect. In a few lines:
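Readout: CellTiter-Glo luminescence, 30 min at room temperature. System: HSE-bla HeLa cells, 1500/well, plated overnight. Treatment: compounds in DMSO, 5 h at 37 C.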

Assay [16] can be described thus: qHTS assay for small molecule activators of the heat shock response signaling pathway (AID 743210; active means well fitted activation curve with a large enough effect in the signal ratio in the repeat runs, with a control signal flat, not every such curve was filed as active; inconclusive means weak or mixed curves; the % refers to the signal ratio;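 further: HeLa cells with beta-lactamase reporter driven by heat shock elements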). In a few lines:
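HeLa HSE-bla cells, overnight plating; cpd in DMSO 5 h, 37 C; LiveBLAzer B/G FRET substrate 2.5 h RT; fluorescence intensity read.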

Assay [17] in a line: qHTS assay to identify small molecule antagonists of the peroxisome proliferator-activated receptor gamma (PPARg) signaling pathway - cell viability counter screen (AID 743194). Further: nearly all actives have a fitted effect of over 55% in size. Further: potency means the concentration at half of the fitted maximal effect. The note with it: Potency: co-treated with 50 nM rosiglitazone unless noted. In a few lines: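 Viability was measured as CellTiter-Glo luminescence in GeneBLAzer PPARg UAS-bla HEK293H cells. These cells had been exposed 17 h at 37 C to compounds together with rosiglitazone at 50 nM final, with the beta-lactamase readout taken in the same wells.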

Assay [18] deals with Peroxisome proliferator-activated receptor gamma (Homo sapiens) (UniProt P37231). The assay can be described thus: qHTS assay to identify small molecule antagonists of the peroxisome proliferator-activated receptor gamma (PPARg) signaling pathway (AID 743191; calls by dose curve; further: nearly all actives have a fitted effect of over 30% in size). Put shortly: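 Beta-lactamase reporter under UAS control in HEK293H PPARg-bla cells; compound treatment 17 h at 37C. Read-out: fluorescence intensity after 1 h room-temperature incubation with LiveBLAzer B/G FRET substrate.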
Peroxisome proliferator-activated receptor gamma (Homo sapiens), sequence (P37231 whole entry, looked up): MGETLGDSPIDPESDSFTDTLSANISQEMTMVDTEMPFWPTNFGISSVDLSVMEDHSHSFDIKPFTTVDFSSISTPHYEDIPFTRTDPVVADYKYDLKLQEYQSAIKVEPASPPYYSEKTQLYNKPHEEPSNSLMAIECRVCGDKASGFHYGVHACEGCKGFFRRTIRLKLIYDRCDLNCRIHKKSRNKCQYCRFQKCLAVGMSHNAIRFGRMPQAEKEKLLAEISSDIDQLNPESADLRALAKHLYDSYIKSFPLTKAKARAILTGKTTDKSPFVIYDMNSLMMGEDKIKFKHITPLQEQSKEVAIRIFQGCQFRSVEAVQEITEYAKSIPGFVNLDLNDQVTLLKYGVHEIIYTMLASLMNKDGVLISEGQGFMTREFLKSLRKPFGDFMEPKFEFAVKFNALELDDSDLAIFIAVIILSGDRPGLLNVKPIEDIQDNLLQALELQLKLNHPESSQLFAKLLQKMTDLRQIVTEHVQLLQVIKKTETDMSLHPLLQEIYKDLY

A short description of assay [19]: qHTS assay for small molecule agonists of the antioxidant response element (ARE) signaling pathway (AID 743202; active means well fitted activation curve with a large enough effect in the signal ratio in the repeat runs, not every such curve was filed as active; inconclusive means weak or mixed curves, or effect the other way; inactive means no such curve, though single readings can be large or run the other way; the % refers to the signal ratio). In a few lines: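 Quantitative high-throughput format in HepG2 cells bearing an integrated ARE-beta-lactamase reporter. Compound exposure lasted 16 h at 37 C, and fluorescence was read 2 h after adding LiveBLAzer B/G substrate at room temperature.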

Several values for one entry are separate records, joined by “and”; a condition that tells them apart may be missing. Equal values may be shown once. Activity calls are given as the source filed them. Unless noted, the call rests on the fitted dose curve; in most records, active means well fitted curve in the direction sought with a large enough effect in the repeat runs; inconclusive means weak or mixed curves; inactive means no such curve, though single readings can be large; an effect the other way counts as inactive or inconclusive.

Aryl hydrocarbon receptor (Homo sapiens), sequence (P35869 whole entry, looked up): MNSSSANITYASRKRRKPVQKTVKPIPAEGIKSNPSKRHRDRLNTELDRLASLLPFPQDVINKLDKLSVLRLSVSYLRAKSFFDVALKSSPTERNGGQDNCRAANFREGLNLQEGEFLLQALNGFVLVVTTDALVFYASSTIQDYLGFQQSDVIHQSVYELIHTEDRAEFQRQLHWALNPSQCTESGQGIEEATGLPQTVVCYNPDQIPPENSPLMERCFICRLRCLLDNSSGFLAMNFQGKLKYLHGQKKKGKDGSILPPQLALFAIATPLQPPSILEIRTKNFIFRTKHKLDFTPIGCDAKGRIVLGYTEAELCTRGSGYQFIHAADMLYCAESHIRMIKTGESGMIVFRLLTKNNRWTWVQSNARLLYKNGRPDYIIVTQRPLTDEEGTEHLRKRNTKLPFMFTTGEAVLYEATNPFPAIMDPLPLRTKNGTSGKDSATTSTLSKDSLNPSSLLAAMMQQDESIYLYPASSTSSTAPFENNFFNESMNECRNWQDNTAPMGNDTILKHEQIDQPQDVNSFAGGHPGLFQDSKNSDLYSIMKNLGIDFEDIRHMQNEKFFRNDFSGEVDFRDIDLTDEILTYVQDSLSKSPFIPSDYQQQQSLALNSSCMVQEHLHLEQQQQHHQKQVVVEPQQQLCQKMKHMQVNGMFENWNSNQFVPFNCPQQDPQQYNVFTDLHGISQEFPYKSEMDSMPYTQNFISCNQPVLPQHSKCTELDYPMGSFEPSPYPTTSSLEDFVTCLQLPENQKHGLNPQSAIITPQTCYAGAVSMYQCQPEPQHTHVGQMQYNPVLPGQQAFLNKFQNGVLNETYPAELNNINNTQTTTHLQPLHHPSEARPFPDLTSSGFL

Take `ClC1(Cl)C2(Cl)C3(Cl)C4(Cl)C(Cl)(Cl)C5(Cl)C3(Cl)C1(Cl)C5(Cl)C24Cl` (stereo not drawn): the Potency result in [1], in assay [2], in assay [3], in assay [4], in assay [5] and in assay [6] was “inactive” each time. Besides, the Potency result (in assay [7]; in assay [8]; in [9]; with Aromatase (Homo sapiens); in [10]; in assay [11]) was “inactive” throughout. The Potency result in assay [12], in assay [13], in [14], in assay [15] and in [16] was “inactive” in each case.
Take `CC(C)N(C(=O)CCl)c1ccccc1`: the Potency is 27.3 µM (active) and 34.4 µM (active) in [1]; 68.6 µM (active) and 48.6 µM (active) in assay [2]; 15.5 µM [inconclusive] (active) and 6.92 µM [inconclusive] (active) in assay [4]; 54.5 µM (active) and 61.1 µM (active) in assay [8]; 21.7 µM (active) and 27.3 µM (active) in the assay with Aromatase (Homo sapiens); 24.3 µM (active) in assay [10]. Further, the Potency is 38.6 µM (active) and 68.6 µM (active) in assay [12]; 49 µM (active) and 27.5 µM (active) in [17]; 6.86 µM (active) and 3.86 µM (active) in assay [14]; 12.3 µM (active) and 5.49 µM (active) in assay [15]. The Potency result in assay [3], in [5], in [6], in assay [9], in [11] and in assay [13] was “inactive” each time.
Consider `CCC1COC(Cn2cncn2)(c2ccc(Cl)cc2Cl)O1` (stereo not drawn), for which the Potency result in [1], in [2], in [3], in assay [4], in assay [5] and in [6] was “inactive” throughout. The Potency entry in assay [7], in [9], in assay [10], in assay [12], in [13] and in [17] was “inactive” each time. Moreover, the Potency result in assay [14], in assay [15] and in [16] was “inactive” each time. Also, the Potency with Aromatase (Homo sapiens) is 24.3 µM (active).
Turning to `COc1cnc(OC)n2nc(NS(=O)(=O)c3c(OCC(F)F)cccc3C(F)(F)F)nc12`, the Potency result in assay [1], in assay [2], in assay [3], in [4], in assay [5] and in [6] was “inactive” in each case. The Potency result (in assay [7]; in assay [8]; in assay [9]; with Aromatase (Homo sapiens); in assay [10]; in [11]) was “inactive” in each case. Also, the Potency result in [12], in assay [18], in [17], in [19], in assay [14] and in assay [15] was “inactive” throughout.
For `O=P(Cl)(Cl)Cl`, the Potency result in [1], in [2], in assay [3], in assay [4], in [5] and in [6] was “inactive” each time. Further, the Potency entry (in assay [7]; in assay [8]; in assay [9]; in the assay with Aromatase (Homo sapiens); in [10]; in assay [11]) was “inactive” each time. For the same compound, the Potency entry in assay [12], in [17], in assay [19], in assay [14], in [15] and in assay [16] was “inactive” throughout.
Turning to `N#Cc1ccc(N(CC(N)=O)CC(F)(F)F)cc1C(F)(F)F`, the Potency result in assay [1], in assay [2], in [3], in assay [4], in [5] and in assay [6] was “inactive” each time. The Potency result (in [7]; in assay [8]; in assay [9]; in the assay with Aromatase (Homo sapiens); in assay [10]; in assay [11]) was “inactive” throughout. The Potency result in [12], in [17], in [19], in assay [14], in assay [15] and in [16] was “inactive” throughout. The Potency in assay [13] is 0.692 µM (active).
With `CN/C(=N\[N+](=O)[O-])NCc1cnc(Cl)s1`, the Potency result in assay [1], in assay [2], in assay [3], in assay [4], in assay [5] and in assay [6] was “inactive” in each case. The Potency result (in assay [7]; in [8]; in assay [9]; in the assay with Aromatase (Homo sapiens); in assay [10]; in assay [11]) was “inactive” each time. Besides, the Potency entry in [12], in [13], in assay [18], in [17], in [19] and in assay [14] was “inactive” each time. Moreover, the Potency entry in assay [15] is “inactive”.
